{"source": "PubChem BioAssay AID2716", "about": "(Broad Institute, 2010)", "note": "The campaign covered roughly 320,000 compounds. About 3,300 (1%) were called active.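 Rule for the calls: active = every valid replicate shows activation above 250% relative to neutral control wells; inactive = the rest, any valid replicate at or below 250%.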 Shown is part of a subset that was picked to be rich in actives.", "data": [{"test": "yeast Mot1-301 growth rescue at high temperature, primary screen, SUMOylation pathway inhibitor project, S. cerevisiae, ATP luminescence, 38.5C (AID 2716);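 note: OY570 slx delta 5 strain wells were the positive control but not used for scaling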", "conditions": "S. cerevisiae Mot1-301 growth rescue, at 18.8 µM, active compounds read high, percent above DMSO median, 100 means doubled", "values": [{"smiles": "Cn1cncc1C#Cc1c(-c2ccsc2)sc2ccccc12", "growth rescue": "17.7% (inactive)"}, {"smiles": "COC(=O)C1[C@H]2SC(C)(C)C(C(=O)OC)N2C(=O)N1Cc1nc2ccccc2s1", "note": "(some centres undefined)", "growth rescue": "-13.8% (inactive)"}, {"smiles": "COCc1c(C(=O)N/N=C\\c2cccnc2)nnn1-c1nonc1N", "growth rescue": "0.433% (inactive)"}, {"smiles": "COC(=O)c1cc(NC2c3ccccc3C(=O)N2c2ccc(Cl)cn2)cc(C(=O)OC)c1", "note": "(centres undefined)", "growth rescue": "-1.41% (inactive)"}, {"smiles": "CN1C(=O)CC(c2ccccc2)C1=O", "note": "(centres undefined)", "growth rescue": "8.06% (inactive)"}, {"smiles": "Cc1ccc(-c2cc(C(=O)N/N=C/C=C/c3ccccc3)n[nH]2)o1", "growth rescue": "-7.96% (inactive)"}, {"smiles": "O=C1OCC2=C1C(c1ccccc1)CC(=O)N2c1cccc(F)c1", "note": "(centres undefined)", "growth rescue": "4.11% (inactive)"}, {"smiles": "CCc1c(C)nc(N2CCN(Cc3ccccc3)CC2)[nH]c1=O", "growth rescue": "1390% (active)"}, {"smiles": "CCOC(=O)c1cc(-c2ccccc2C)n(Cc2cc(C)no2)n1", "growth rescue": "-17.1% (inactive)"}, {"smiles": "CS(=O)(=O)N(CC(=O)N/N=C/c1ccccn1)c1ccc(Oc2ccccc2)cc1", "growth rescue": "6.74% (inactive)"}, {"smiles": "O=S1(=O)CC/C(=N\\Nc2ccc(F)cc2)c2ccsc21", "growth rescue": "423% (active)"}, {"smiles": "CN(C)Cc1c(C#N)c2ccccc2n1C", "growth rescue": "63.2% (inactive)"}, {"smiles": "COC(=O)c1cc(S(=O)(=O)Nc2ccc(C)c(F)c2)c[nH]1", "growth rescue": "-5.05% (inactive)"}, {"smiles": "O=C(COC(=O)c1ccccc1C(=O)c1ccccc1)c1ccco1", "growth rescue": "524% (active)"}, {"smiles": "COC(=O)c1c(-c2cccs2)csc1NC(=O)CSc1ncnc2sc(C)c(C)c12", "growth rescue": "-4.24% (inactive)"}, {"smiles": "O=C1CC(Sc2ncn[nH]2)C(=O)N1c1ccccc1", "note": "(centres undefined)", "growth rescue": "-26.4% (inactive)"}, {"smiles": "CC(=O)Oc1ccccc1C1=NN(C(C)=O)C(c2ccccc2)C1", "note": "(centres undefined)", "growth rescue": "-0.218% (inactive)"}, {"smiles": "CCCC(=O)N(CCN1CCOCC1)c1nc2ccc(OCC)cc2s1", "growth rescue": "371% (active)"}, {"smiles": "COc1ccc(CCN2C(=O)N(c3ccc(OC)cc3)C(=O)C2CC(=O)Nc2ccc(OC)cc2)cc1", "note": "(centres undefined)", "growth rescue": "-12.2% (inactive)"}, {"smiles": "O=C(O)c1c(NC(=O)N2CCCC2)sc2c1CCCC2", "growth rescue": "2.52% (inactive)"}, {"smiles": "Clc1ccc(Nc2ccc3ccccc3n2)cc1", "growth rescue": "30.7% (inactive)"}, {"smiles": "Cc1cc(Nc2ccc(N3CCOCC3)cc2)c2cccc(C)c2n1", "growth rescue": "-0.464% (inactive)"}, {"smiles": "CCOC(=O)C1(Cc2cccc(OC)c2)CCCN(S(=O)(=O)c2cccnc2)C1", "note": "(centres undefined)", "growth rescue": "568% (active)"}, {"smiles": "O=C1CCCC2=C1C(c1cccs1)n1nc(SCc3ccccc3)nc1N2", "note": "(centres undefined)", "growth rescue": "10.5% (inactive)"}, {"smiles": "COc1cccc(CNC(=O)CCCC(=O)Nc2cccc([N+](=O)[O-])c2)c1", "growth rescue": "-7.72% (inactive)"}, {"smiles": "O=C(CCNC(=O)c1ccc([N+](=O)[O-])cc1)Nc1ccccc1N1CCOCC1", "growth rescue": "-1.52% (inactive)"}, {"smiles": "O=C(CSCc1cccs1)N1CCCC1", "growth rescue": "-5.87% (inactive)"}, {"smiles": "COc1ccc(C(C#N)(CC(=O)O)c2cnccn2)cc1OC", "note": "(centres undefined)", "growth rescue": "-15.4% (inactive)"}, {"smiles": "CCOc1ccc(Oc2nc(C)cc(OC)n2)nn1", "growth rescue": "-10.1% (inactive)"}, {"smiles": "CCC/C=C(\\CCC)C(NC(=O)Cc1ccccc1)c1ccc(C(=O)OC)cc1", "note": "(centres undefined)", "growth rescue": "-14.4% (inactive)"}, {"smiles": "Cc1ccc(CC2CC(=O)N(c3ccc4c(c3)OCCO4)C2=O)cc1", "note": "(centres undefined)", "growth rescue": "1800% (active)"}, {"smiles": "Cc1c(Cl)c([N+](=O)[O-])nn1CCCC(=O)NC(C)c1ccccc1", "note": "(centres undefined)", "growth rescue": "3.65% (inactive)"}, {"smiles": "CCOC(=O)[C@@H]1[C@H]2COc3ccc(Br)cc3[C@H]2N2C(=O)N(c3ccc(C)cc3)C(=O)[C@@]12C", "growth rescue": "5.35% (inactive)"}, {"smiles": "COC(=O)c1cc2nc(-c3ccccc3)cc(C(F)(F)F)n2n1", "growth rescue": "295% (active)"}, {"smiles": "CCCCNC(=O)CSc1nc2n[nH]c(C)c2c(=N)n1-c1cccc(Cl)c1C", "growth rescue": "-7.38% (inactive)"}, {"smiles": "COc1cccc(OC)c1C(=O)Nc1ccc(Cc2ccncc2)cc1", "growth rescue": "12.2% (inactive)"}, {"smiles": "CCOc1ccc(S(=O)(=O)NCCC(=O)N2CCCCCCC2)cc1", "growth rescue": "10% (inactive)"}, {"smiles": "COc1ccc(C(C(=O)NC2CCCCC2)N(C(=O)c2snc(C(N)=O)c2N)c2ccccc2OC)cc1", "note": "(centres undefined)", "growth rescue": "-0.518% (inactive)"}, {"smiles": "COc1ccc(C)cc1NC(=O)C(Sc1ccccc1)c1ccccc1", "note": "(centres undefined)", "growth rescue": "-9.29% (inactive)"}, {"smiles": "CC(=C/c1ccccc1)/C=N/NC(=O)c1cc(C)oc1C", "growth rescue": "2.01% (inactive)"}, {"smiles": "COC(=O)c1scc(C)c1NC(=O)CSc1ccc(Cl)cc1", "growth rescue": "-2.32% (inactive)"}, {"smiles": "O=C(Nn1cnnc1)c1cc(Cl)ccc1Cl", "growth rescue": "4.55% (inactive)"}, {"smiles": "COC(=O)c1ccc(OC(=O)c2nn(C)cc2Cl)c(OC)c1", "growth rescue": "-16.8% (inactive)"}, {"smiles": "O=C(Nc1nn(Cc2ccccc2F)cc1Br)c1cccs1", "growth rescue": "13% (inactive)"}, {"smiles": "CN(C)c1nc(=Nc2cccc(Cl)c2)ss1", "growth rescue": "331% (active)"}, {"smiles": "NC(=O)C1(C(N)=O)OC1c1ccc(Cl)cc1Cl", "note": "(centres undefined)", "growth rescue": "-6.75% (inactive)"}, {"smiles": "O=C(NCc1ccccc1Cl)C(=O)NCC1CCCN1S(=O)(=O)c1cccs1", "note": "(centres undefined)", "growth rescue": "454% (active)"}, {"smiles": "COc1ccc(CCNC(=O)CC2SC(=Nc3cc(C)cc(C)c3)NC2=O)cc1OC", "note": "(centres undefined)", "growth rescue": "308% (inactive)"}, {"smiles": "CN1CCN(C(=O)c2ccc(-c3ccc(Br)cc3)o2)CC1", "growth rescue": "14% (inactive)"}, {"smiles": "Cc1ccc(OCC(=O)NC(C)c2ccccc2)cc1C", "note": "(centres undefined)", "growth rescue": "-6.93% (inactive)"}, {"smiles": "O=c1c2cc([N+](=O)[O-])ccc2nc2n1CCC2", "growth rescue": "12% (inactive)"}, {"smiles": "COC(=O)c1cc(NC(=O)CC2C(=O)NCCN2C(=O)c2ccc(F)cc2)cc(C(=O)OC)c1", "note": "(centres undefined)", "growth rescue": "8.77% (inactive)"}, {"smiles": "COC(=O)CCSc1nccn1Cc1ccccc1", "growth rescue": "-6.82% (inactive)"}, {"smiles": "COC(=O)c1c(C)cc(O)c(C)c1O", "growth rescue": "2.55% (inactive)"}, {"smiles": "O=c1[nH]n2c(=O)c3c([nH]c2c1N=Nc1ccccc1)CCC3", "growth rescue": "-13.5% (inactive)"}, {"smiles": "C=CC1=C(C(=O)O)N2C(=O)[C@@H](NC(=O)/C(=N/OCC(=O)O)c3csc(N)n3)[C@H]2SC1", "growth rescue": "328% (active)"}, {"smiles": "O=C(Nc1ccccn1)C1CCN(S(=O)(=O)c2ccccc2)CC1", "growth rescue": "-0.505% (inactive)"}, {"smiles": "CCCN=C1NC(=O)C(CC(=O)NCCc2ccc(OC)c(OC)c2)S1", "note": "(centres undefined)", "growth rescue": "536% (active)"}, {"smiles": "O=C(CCCCCN1C(=O)c2cccc3cccc(c23)C1=O)NCc1ccco1", "growth rescue": "-8.72% (inactive)"}]}]}
